Many of the other results were omitted from the sample, so hits are more common in it than they were.
HIV RNase H inh: inhibitors of HIV-1 reverse transcriptase RNase H; P04585; RT-RNase H RNA/DNA duplex cleavage, fluorescence; inhibition, % at 10 µM; 65,000 tested, 1.9% active; AID 565; in the data active = inhibition above about 50%
Starred values were filed as active, the others as inactive.

SMILES	HIV RNase H inh
CN(C)c1ccc(C(c2nnnn2C2CCCCC2)N2CCN(C(=O)c3ccco3)CC2)cc1 (configuration not stated)	5
CCOC(=O)/C=C/S(=O)(=O)c1ccc(NC(C)=O)cc1	50*
CC(=O)C1=C(C)NC(SCC(=O)c2ccc(F)cc2)=C(C#N)C1c1ccco1 (configuration not stated)	-7
CCN(CC)c1ccc(NC(=O)C(C)C)cc1	17
CCOC(=O)c1ccc(N=Cc2nc3ccccc3n2C)cc1	-4
COc1ccc(S(=O)(=O)N(Cc2ccccc2)Cc2nc(-c3ccccc3)no2)cc1	4
Cc1cc(NC(=O)Cn2cc(C(F)(F)F)cc(Cl)c2=O)no1	-1
CCCc1nnc(NC(=O)c2c(O)c3cccc4c3n(c2=O)CCC4)s1	72*
Nc1nnc(-c2ccc(F)cc2)s1	17
COc1ccc(-c2nnc(SCc3cc(C)cc(C)c3)o2)cc1	-37
Cn1c(SCC(=O)Nc2ccc3c(c2)OCCO3)nnc1-c1ccccn1	-3
CC(O)c1cccc(NC2=CC(=O)CC(C)(C)C2)c1 (configuration not stated)	-5
C/C=C/Cn1c(Br)nc2c1c(=O)[nH]c(=O)n2C	-8
COc1cccc(C2=CC(c3ccccc3)n3ncnc3N2)c1 (configuration not stated)	-6
CCOc1cc(C2NC(=O)N(C)C(C)=C2C(=O)OC)cc(Br)c1O (configuration not stated)	7
CCCCS(=O)(=O)NC1=NCN(CCOC(=O)c2ccccc2)CN1	-3
Cc1ccccc1Cn1c(=O)n(Cc2ccco2)c(=O)c2ccccc21	10
COc1ccc(C(=O)N2CCN(S(=O)(=O)c3cc(Cl)ccc3OC)CC2)cc1	-80
O=C(NC1CCCCC1)C1CCCN1S(=O)(=O)c1cccc2nsnc12 (configuration not stated)	-1
Cc1ccc(-c2nnn(CC(=O)N3CCN(c4nc5ccccc5s4)CC3)n2)cc1	29
Cc1nonc1NC(=O)c1ccc(Cl)c(S(=O)(=O)N2CCCCC2)c1	6
O=c1c2c3c(sc2n2cnnc2n1-c1ccccc1)N(Cc1ccccc1)CCC3	0
COc1ccc(-c2nnc3sc(-c4ccccc4OC)nn23)cc1	-4
O=c1ccc2c(o1)/C(=C/C=C(Cl)Cl)CCC2	-42
Cc1cc(NC(=O)c2cc(-c3ccco3)on2)n(-c2ccccc2)n1	7
SMILES	HIV RNase H inh
COc1ccc(C)cc1NC(=O)c1cnc2sccn2c1=O	-6
CC(C)[C@@]1(NC(=O)[C@@H]2C=C3c4cccc5[nH]cc(c45)C[C@H]3N(C)C2)O[C@@]2(O)[C@@H]3CCCN3C(=O)[C@H](Cc3ccccc3)N2C1=O	55*
Cc1oc(C(=O)O)cc1CSCc1cc(C(=O)O)c(C)o1	51*
Cc1oc(C(=O)O)cc1CSCc1ccoc1C(=O)O	24
Cc1ccc(C2CC(=O)N3CN(Cc4ccco4)CSC3=C2C#N)cc1 (configuration not stated)	26
CC(C)C(=O)Nc1nnc(-c2ccccc2)o1	-6
CCCc1cc(=O)n2[nH]c(NCc3c(F)cccc3Cl)nc2n1	6
Cc1nc2ccc(C(=O)O)cc2c2c1CC(C)S2 (configuration not stated)	63*
O=C(c1ccc(=O)[nH]c1)N(Cc1ccco1)C1(C(=O)NC2CCCC2)CCCCC1	-3
CN(C1CCS(=O)(=O)C1)S(=O)C12CC3CC(CC(C3)C1)C2 (configuration not stated)	0
CN(C)c1ccc(NC(=O)CSc2nc3c(c(=O)[nH]2)CCCC3)cc1	-2
CCn1c(=O)c(C(=O)Nc2nc3ccccc3[nH]2)c(O)c2ccccc21	75*
CN(CC(=O)Nc1sccc1C#N)C1CCCCC1	58*
Cc1noc(C)c1C(=O)OCC(=O)NCCC1=CCCCC1	3
CCC(c1nnnn1C1CCCC1)N1CCN(c2ccccc2F)CC1 (configuration not stated)	1
Cc1cc(C)cc(NC(=O)C2CCCN(c3nccc(C)n3)C2)c1 (configuration not stated)	-5
CC(=O)Nc1ccc(S(=O)(=O)c2ccc(N)cc2)cc1	-5
O=C(CCN1CCc2ccccc2CC1)c1ccc2c(c1)OCCO2	36
O=C(Nc1ccccc1NC(=O)NC1CCCCC1)NC1CCCCC1	69*
Cc1cnc(C)c(N2CCC(C(=O)NC(C)c3cccs3)CC2)n1 (configuration not stated)	-12
CCOC(=O)c1c(N)sc(C(=O)N2CCCC(C(N)=O)C2)c1C (configuration not stated)	-9
COc1ccc(CN(CCCN2CCOCC2)C(=O)Nc2ccccc2)cc1OC	0
COc1cc2c(cc1OC)CN(C(=O)CSc1nnc3scc(-c4ccccc4)n13)CC2	-21
CCCCSc1nnc2n(CCc3ccccc3)c(=O)c3c4c(sc3n12)COC(C)(C)C4	8
COc1cccc(OCCOc2c(OC)cccc2OC)c1	-10
SMILES	HIV RNase H inh
Cc1cccc(NC(=O)c2sc3nc(-c4ccccc4)cn3c2C)n1	9
O=C(CC1SC(N2CCCCC2)=NC1=O)Nc1cccc(C(=O)O)c1 (configuration not stated)	6
CCOc1ccc2nc(SCc3ccc(C(=O)OC)o3)[nH]c2c1	-3
CCOC(=O)c1cnn(-c2nc(SC)nc3sc4c(c23)CCC4)c1N	55*
COc1ccc(N2CCN(CCNC(=O)c3cccn4c(=O)c5ccc(Cl)cc5nc34)CC2)cc1	8
Cc1c(C#N)c2ccccc2n1CC(=O)O	-7
COc1ccc(CNC(=O)CCCCCn2c(SCC#N)nc3cc4c(cc3c2=O)OCO4)cc1	57*
CCn1c(COc2cccc(OC)c2)nnc1SCC(=O)Nc1cccc(OC)c1	-5
Cc1nn(-c2ccccc2)c(C)c1C(=O)OCC(=O)c1c(N)n(CC(C)C)c(=O)n(C)c1=O	4
O=C(Nc1nnc(-c2ccccc2)o1)c1nc2ccccc2s1	66*
COc1ccc(-c2cn3c(C)c(C(=O)Nc4cccc(C)n4)sc3n2)cc1	51*
COc1ccc(CN(CCN2CCOCC2)C(=O)c2c(F)cccc2F)cc1OC	62*
Cc1ccc2[nH]c3nc(SCCN4CCOCC4)nnc3c2c1	-19
CCn1cc(C(=O)NCc2ccco2)c(=O)c2cc(S(=O)(=O)N3CCCCCC3)ccc21	-24
CCc1cc2c(=O)c(-n3cnc4ccccc43)coc2cc1O	-18
Cc1ccccc1OCc1nc2ccccc2c(=O)n1NC(=O)c1ccco1	-3
O=C(Nc1ccc2c(c1)OCO2)C1Cc2ccccc2CN1S(=O)(=O)c1cccs1 (configuration not stated)	44
COC(=O)C1=C(C)OC(N)=C(C#N)C1c1cc(OC)c(OCC(N)=O)cc1Cl (configuration not stated)	4
O=c1[nH]c(=O)n(C2CCCO2)cc1Br (configuration not stated)	-6
COc1ccc(NC(=O)N(CCN2CCCC2)Cc2cc3cc(OC)c(OC)cc3[nH]c2=O)cc1	-23
O=C(NCc1ccco1)c1ccc(CS(=O)(=O)Cc2ccc(Cl)cc2)o1	-8
CCOC(=O)c1ccc(NC(=O)NC2CCN(CC(=O)NCc3ccc4c(c3)OCO4)CC2)cc1	-2
COc1ccc2[nH]c(=O)c(CN(Cc3nnnn3Cc3ccco3)C3CCCCC3)cc2c1	33
N#Cc1ccc(COC(=O)c2ccc3c(=O)[nH]c(CN4CCOCC4)nc3c2)cc1	1
CCOC(=O)CS(=O)(=O)c1nc(-c2ccc(F)cc2)cc(C(F)(F)F)n1	55*
COc1ccccc1NS(=O)(=O)c1ccc(C)c(C(=O)NCC2CCCO2)c1 (configuration not stated)	3

Screens deposited in PubChem BioAssay by University of Pittsburgh Molecular Library Screening Center.
